Assay results published in PubChem BioAssay AID1159506 (National Center for Advancing Translational Sciences (NCATS), 2015).
Over roughly 59,000 sequences, the read-out has its median near -0.00055; the lowest 2% begin near -2. This is one part of a sample in which the lowest values are shown more often than they occur.

experiment: Identification of proteins required for the processing of the EWS-FLI1 nascent transcript; conditions: TC32 Ewing sarcoma NR0B1-luc vs CMV-luc (EWS-FLI1 target promoter against control promoter), 48 h; screened at 20 nM (by protocol);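 also: robust z of luciferase light less the median z of siRNAs with the same seed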
How it was run: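 Three siRNAs per gene, each in a separate well at 20 nM, were transfected into TC32 cells bearing either reporter construct. Luminescence was measured two days on, and per-gene comparison relied on seed-corrected Z values.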

Sequence	seed-corrected z-score
UUCUAUUUAGGAGAGCUUC against RPS16P10	-1.32
AUGUAUUCCAUUCUCACCG against GRSF1	-4.16
AUAUGAUUAGGUAGGUUUG against GDPD2	0.805
AACUUUUCACUGGUGACCC against C7orf55	-0.00837
UCCUUUAGCACCUUCACCG against RAD23A	-2.73
AGCUGUAUCCAUUAGGGUG against NTSR2	0.216
UAUAGCGAAGGGACAAACC against LRRTM3	0.0787
UUCAUGACUCUUGCAUUCC against ZNF473	-0.227
AUCAUAGCAACAGUGCUGC against IGFL1	-2.6
AAACUACCCAAUUGUAAUC against OR9A4	0.66
UCCCUUCACAAAGAAAGAG against TLDC2	0.201
UUGUAAGCUGGAUCGAUCC against ACACB	0.0997
UUCGUGUUUUGAAUCUUGG against B4GALT2	1.23
UAUUCGUACUCAAACGUGC against SFPQ	-2.1
UAUCAACUCAGUCCUCAGC against HPS6	0.543
UUUGGUUGAAGGGACCCUC against OR1J2	0.501
UGGACUCCUACAUUACUGC against EFCAB13	0.0128
UUGGUUGCAUCCCUGUCCG against PPP1R27	-3.59
CAGGUAGAACGUGUCGUCC against ENDOG	0.88
AGCUGUUCAAUGUCAAAGC against INMT	-4.2
UUCUGGAUUCUGGGCAUCG against IFI6	-0.197
UAGUAUGAAAAUAGAAGUC against BTBD8	0.167
ACUGUAUAGAUUGUGAACC against KDM3B	1.03

Sequence	seed-corrected z-score
UUCAUAUAUACUCUGAUUC against C1DP3	0.587
UCCGUUUCCAUAAUUACAG against SCUBE1	-0.917
UUCAUUCUCUGCAAAAUCC against NSMCE1	-0.305
UUCUUUAUCCUUAGUCCUC against NFATC2IP	-3.11
AAGCGGGAUGAAGAAAUCC against GSX2	3.22
UUCUCAAUGAUAUUAUGGG against SREBF2	-0.569
UUCUUUAUUGAGUGCAUGG against KLK6	-1.38
UUGAAGUUUUCAAUUGUGC against CYSLTR2	-0.797
AUAGCCUCCAGUCCAAUUG against TM2D3	-2.03
UCCAGUAACAAUUAAUGCC against LRRC37A	0.451
UUGUGGAACAUCAUGUCUU against ADCY6	1.34
UGUUGAGUAAGGAGGGACC against HSPB8	-0.073
CAGCCAUCUAGGAUGAGCC against RPL10P8	-0.668
UGACUUUACCUCAAAGUUG against PRPF19	-0.0138
AUAGCUGUGAGACAUCAGG against PRCD	-2.08
UCCAGAUUCAAAAUGUCUU against NKX2-3	0.184
UUUUGGACAGGACCGUUGG against SEC24A	0.282
UUUUCAUUUACGGAACCCG against SMOC2	0.202
AAUUCCAAAACCAAUGUGC against MS4A12	0.147
UGUAGUCACUUUCACAUUC against CCR2	-2.02
AUACUUGUACAAUCGGUGC against DIDO1	0.123
UAGCUUCAAUACUUCAUCC against LRRC27	-0.986
AAUGUUGUGAUUAAGUAAG against DFNB59	-2.62

Sequence	seed-corrected z-score
UUGAGAUAGGCUGAGACCU against TMPRSS4	-0.502
UUAAGAUUGACCUUUCUCC against KIAA1755	-0.0251
UUUGCUGGUAUUCUUCACC against ACYP2	0.0336
UUCUUUGCCCGCUUGAGCU against CCDC86	-0.859
UCAUAGUCCACGAGUUUCC against BIN2	0.142
ACGGUUUCAAUAUCUAACG against FAM160B1	-14.4
UCGGUAAUCCGGGUGAAGC against FGF14-AS2	-0.163
CAAGUGGAUCGAGCUUGCG against RPL29P12	0.225
UCAGGAUCAUGAGUAGGCG against DEPDC5	1.12
AUGGGAAUUAUGUCGGUUG against SCEL	0.236
AUCGGUCACAAAUUGUGGG against ABCE1	-2.31
UGCUUAACAAGAUCUGAAC against ZNF271P	-2.37
AUACUGUUCACCGAGAAGG against TSPEAR	-3.82
UUAAUAACCUCAGAAAUGG against TCTEX1D1	0.0567
UAGCAGAUAGGUCUCAAUG against MYH11	-0.244
UAGAGUUUCGGUUUAAAUG against RBBP5	0.215
UAAAAUGUCUGACUCCUUG against CDKN1A	-0.147
UUGGUCUAGACUACUCUCC against KRT5	-0.431
UAUAGCUGAAUGGUCAUUG against KRTAP3-3	-3.04
AUUGUUGUCCAUAAUAGGC against IKZF2	-0.0322
UCUUUGCCUAGUGUGGUUU against TAF9	-0.576
UUACUGGGAAUAGCACUGC against ITGA5	0.318
UCGUUGUAUAAUUUUGCCC against WDR17	-1.13

Sequence	seed-corrected z-score
UCACUUCCUAUUCCCAUGG against PALM3	-1.4
UCUAGGGUCACUGUGACGG against RGS9BP	-0.834
UGUUGUAGUGGGCCAGACG against HIST1H2BG	-2.35
UUUUGUUCGUCUCCGUUCC against AK4	0.42
UUGUCUAGAAGAAUUGUCG against TTC3	-0.75
UACAGUGACGAGAAGUUCU against RALGDS	0.583
UAGAAUGUCAGUUGGUUCC against MID1IP1	0.366
UACUCUGUUAGGAAGACCG against TECR	0.271
AAGGAUACCAUCAUGUAGC against FZD3	0.547
UACAGGCUAAAUACACUCC against ANAPC13	-2.73
UAGGUAACUAUUUCUUCUC against CHURC1	1.33
UUACGAAUGGGCAAAAUUG against ZCWPW1	-0.169
UUUUGAGCCUCAGCACUCC against RGL3	-0.0402
UUCUGCUUCUGUAUUAUCC against SAP30BP	-2.11
UAGUUGAAGAGGGCGUGGG against TAS1R3	-0.153
UUUGCUCCCACCAAAUACC against KLHDC1	1.18
AGUGGAACAAGAUCUCAGU against NOL6	0.803
AAUUCUUCAAAACUAACUU against S100G	0.467
UUAGUACAGAUGCAGUUCU against OR56A5	-14.6
UAUUCUGUAGGCUCAAAAC against KRTAP4-11	-3.43
UUGAGUAAGAGAUGGACCC against ZNF184	-0.444
AGAUCUACUACAGCCGUUC against RARS2	0.391
UUAACCGAUAUAUCCAUGG against LRRTM4	0.0172

Sequence	seed-corrected z-score
UCUUCUUCACGAGUUGAGG against GPRC5A	-0.133
UUCAGUACAUCUCUGCAGG against RDH12	0.532
AACAUAGCUAAAAUGAUCC against CLMN	-2.28
UGUUCCUUUAUUGUAGCCC against ALG13	0.155
UGAUCUCAGUCCUCGCUGC against LINC01118	-0.476
UUUGAGUCCUCAUGGGUGG against GTF3C4	1.63
AAAUCGUUCAAUUACAUCC against ADAM17	0.501
UGAGAUUUCUAUGUAACAC against SS18L2	0.356
UGGUUUUAGAGGAAUAGGG against SLC51A	-0.953
UGUUGUUCAACAAAACCGC against KRT28	0.472
UUUCUUAGAAAGCGGUUCC against MORN5	-0.0295
UUUGUUCAAGGUUAAUCCC against LRRC27	0.333
ACAAUGUAUACUGUAGUCC against CDHR2	0.247
UGCAGGAUGACCAAAGUGC against LGALS14	0.705
UCCUCGAAAAUCUCAAAGC against MYO1B	-0.441
UCUAUGUCGGGAUCGGUGC against LINC00467	0.416
UUUGUUCUGGAUGCCCUGC against WARSP1	0.407
UAAUCGUUUCUACAAGAUC against ATF7IP	-2.43
UUCUGAAUCAAAGUUGUUC against CBLN1	0.758
UCCGUAUCCAGCUCGUCCU against NXNL1	-1.17
UUUGAGGCCGUUGAGGGUG against ELAVL3	-0.487
AAAGGAAAGAUGACAGUAU against OR4N5	0.213
UUGAUAUCCAGCACAUUGC against CORO2B	1.69

Sequence	seed-corrected z-score
AAUUUAUUCCAAACUUGUC against ME3	-2.03
CUAUAGAUGAAGUAGGUGC against EDA	1.41
UUUCGUAUUCUGAGGACCG against DLGAP5	0.243
UCUCUGACAAGUGUGAAGC against DKK1	-0.0537
UUAUGUAUCAUUGGAACCA against LOC388780	0.0558
UUCAUUGCGAUUAGCCUGC against ANXA13	-0.522
UUCCGGAUAGCCUACAUCC against USP36	-0.445
UUCUGUGCUACUUUGUGCU against SSR3	1.19
UUGGUGAAUAGUCUCUUUC against RPS2P45	-0.275
UAGUCGUUCUUCUACAGCC against MBIP	0.411
UCAAUUCCCAGGGUAAAGG against PIGN	-2.84
AAAGAUAUCAGUGACGAAG against HIST1H2BA	-0.152
AUCUUUAACCCGAAAGGUC against STRC	-3.57
UUUUGAUGCUGUCUACAGG against METTL2B	-1.55
UCUCUGUACCCAACUCCGC against ZNF212	-0.31
UUCAUUAGCACAUAAGCGG against HENMT1	0.665
UUUUCUCCCUUUAUAAGGC against OXCT1	1.02
UUUGCAAUUGAGGUGAGGC against ANP32D	-0.262
